PubChem BioAssay (NCATS)
Inconclusive results are not listed. Values without a mark were called inactive. Active and inactive are the calls of the source. Calls come from the whole dose curve.

assay: Primary qHTS for inhibitors of SARS-S pseudo-typed particle cell entry (AID 1479145); details: SARS-S pseudotyped particle cell entry, luciferase reporter; series mostly up to 57.1 µM; activity change, negative = inhibition: at the top concentration; note: nearly all actives have a fitted effect of over 45% in size
% is set by controls: 0 for no effect and ±100 for the full control effect; potency is the fitted concentration of half-maximal effect.

Row | SMILES | outcome | activity change, negative = inhibition | Potency
1 | CSc1ccc(C(=O)c2[nH]c(=O)[nH]c2C)cc1 | inactive |  | 
2 | CCN(CC)C(=O)c1cccc(C)c1 | inactive |  | 
3 | NC(=O)c1ncn([C@@H]2O[C@H](CO)[C@@H](O)[C@H]2O)c1N |  | -13% | 
4 | Oc1cccc(-c2c3nc(c(-c4cccc(O)c4)c4ccc([nH]4)c(-c4cccc(O)c4)c4nc(c(-c5cccc(O)c5)c5ccc2[nH]5)CC4)C=C3)c1 |  | -26.4% | 
5 | CC(C)[C@@H]1CC[C@@H](C)CC1=O | inactive |  | 
6 | CCOC(=O)Cn1cccc1-c1nc(-c2ccc(OC)cc2)c(-c2ccc(OC)cc2)s1 |  |  | 14.1 µM (active)
7 | CC(C)(C)c1ccc(C(O)CCCN2CCC(C(O)(c3ccccc3)c3ccccc3)CC2)cc1 (stereo not drawn) | inactive |  | 
8 | COc1ccc2[nH]c(S(=O)Cc3ncc(C)c(OC)c3C)nc2n1 (stereo not drawn) |  |  | 20 µM (active)
9 | FC(F)(F)C(F)(F)C(F)(F)C(F)(F)C(F)(F)C(F)(F)C(F)(F)C(F)(F)Br | inactive |  | 
10 | CC(=O)[C@H]1CC[C@H]2[C@@H]3CC=C4C[C@@H](O)CC[C@]4(C)[C@H]3CC[C@]12C | inactive |  | 
11 | O=C(O)CNC(=O)c1ccccc1I |  | -16.6% | 
12 | C[C@]12CCC(=O)C=C1CC[C@@H]1[C@@H]2[C@@H](O)C[C@@]2(C)[C@H]1CC[C@]2(O)C(=O)CO | inactive |  | 
13 | CC(C)C(=O)Nc1cccc(C2CN3CCSC3=N2)c1 (stereo not drawn) | inactive |  | 
14 | NC(CSCC(=O)O)C(=O)O (stereo not drawn) |  | -8.15% | 
15 | N=C(N)c1ccc2cc(OC(=O)c3ccc(N=C(N)N)cc3)ccc2c1 |  | 4.27% | 
16 | O=C(O)CCC(=O)OC[C@@H](NC(=O)C(Cl)Cl)[C@H](O)c1ccc([N+](=O)[O-])cc1 |  | -25.2% | 
17 | CCOC(=O)[C@H](CCc1ccccc1)N[C@H]1CCc2ccccc2N(CC(=O)O)C1=O | inactive |  | 
18 | CN(C)CC/C=C1\c2ccccc2Sc2ccc(Cl)cc21 |  |  | 10 µM (active)
19 | CCN(CCCc1ccccc1)CCCc1ccccc1 |  | -22.1% | 

Row | SMILES | outcome | activity change, negative = inhibition | Potency
20 | CCCC(=O)O[C@]1(C(=O)CCl)[C@@H](C)C[C@H]2[C@@H]3CCC4=CC(=O)C=C[C@]4(C)[C@@]3(F)C(=O)C[C@@]21C |  | -23.4% | 
21 | CCOC(=O)C1=C[C@]2(CC)CCCN3CCc4c(n1c1ccccc41)[C@@H]32 |  | -13.2% | 
22 | CCCc1cc(C(N)=S)ccn1 |  | -15.2% | 
23 | Cn1c(=O)c2c(ncn2C)n(C)c1=O |  | -39% | 
24 | CCCCCC1Nc2cc(C(F)(F)F)c(S(N)(=O)=O)cc2S(=O)(=O)N1 (stereo not drawn) |  | -3.59% | 
25 | O=C1OC2(c3ccccc31)c1cc(I)c(O)c(I)c1Oc1c2cc(I)c(O)c1I |  | -13.7% | 
26 | Cc1cccc(N(C)C(=S)Oc2ccc3ccccc3c2)c1 | inactive |  | 
27 | CCOc1c(N2CCOCC2)cnn(C)c1=O | inactive |  | 
28 | CNC(=O)c1c(I)c(NC(=O)CCCCC(=O)Nc2c(I)c(C(=O)O)c(I)c(C(=O)NC)c2I)c(I)c(C(=O)O)c1I | inactive |  | 
29 | COc1cc(C(=O)OCCCN2CCCN(CCCOC(=O)c3cc(OC)c(OC)c(OC)c3)CC2)cc(OC)c1OC |  |  | 11.2 µM (active)
30 | CC(C(O)c1ccc(O)cc1)N1CCC(Cc2ccccc2)CC1 (stereo not drawn) |  | -16.7% | 
31 | CCCCOc1ccc(CC(=O)NO)cc1 | inactive |  | 
32 | CC(=O)OCC(=O)[C@@]1(O)CCC2C3CCC4=CC(=O)CC[C@]4(C)C3[C@@H](O)C[C@@]21C (stereo partly drawn) | inactive |  | 
33 | CC(C)(C)CC(=O)OCC(=O)[C@@]1(O)CC[C@H]2[C@@H]3CCC4=CC(=O)C=C[C@]4(C)[C@H]3[C@@H](O)C[C@@]21C | inactive |  | 
34 | CN1C[C@H](C(=O)N[C@]2(C)O[C@@]3(O)[C@@H]4CCCN4C(=O)[C@H](Cc4ccccc4)N3C2=O)C[C@@H]2c3cccc4[nH]cc(c34)C[C@H]21 | inactive |  | 
35 | CCN(CCCCOC(=O)c1ccc(OC)c(OC)c1)C(C)Cc1ccc(OC)cc1 (stereo not drawn) |  |  | 11.2 µM (active)
36 | CCOC(=O)C1=C(C)NC(C)=C(C(=O)OCC)C1c1ccccc1/C=C/C(=O)OC(C)(C)C |  | -0.455% | 
37 | C[N+]1(CC2COC(c3ccccc3)(C3CCCCC3)O2)CCCCC1 (stereo not drawn) | inactive |  | 
38 | NC(N)=NCCC[C@H](N)C(=O)O |  | -24.6% [at 5.34 µM] | 
